From PubChem BioAssay
Only a selection was taken, and hits are over-represented in it overall.
nsP2pro inh = blocks chikungunya virus nsP2 protease peptide cleavage. Q8JUX6. FRET peptide cleavage, nsP2pro, fluorescence 1 h. Potency, µM (series often up to 24.9 µM), without a hit: top-dose activity change, negative = inhibition, hits mostly inhibitors. 31,000 compounds, 1.1% hits; further: nearly all actives have a fitted effect of over 60% in size
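Enzyme 150 nM, substrate 2.5 uM (both final); Tris-HCl 10 mM pH 8.0 + 0.01% Tween 20; cpd up to 25 uM, 7 pts; 15 min preinc., 1 h RT; fluorescence ex 525/em 598.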
nsP2 cell sec = secondary cell-based test for CHIKV nsP2 protease inhibitors; shares compounds with nsP2pro inh; cell-based CHIKV nsP2 protease reporter assay; Potency, µM (highest dose often 51.1 µM), for the others: at the highest dose activity change, negative = inhibition, actives largely listed as inhibitors; 450 compounds, 10% hits; further: nearly all actives have a fitted effect of over 70% in size
NSP2 full ctr = full-length CHIKV NSP2 protease inhibition, selectivity | shares compounds with nsP2pro inh | Full-length CHIKV NSP2 protease enzymatic counterscreen | Potency, µM (titrated, usually from 50.7 µM), for inactives: at the top dose activity change, negative = inhibition, actives largely listed as inhibitors | 410 compounds, 39% hits; further: nearly all actives have a fitted effect of over 65% in size
Furin counter = selectivity counter-screen for CHIKV nsP2 protease inhibitors: human furin; Recombinant human furin enzymatic counterscreen, fluorogenic substrate; 410 compounds, 6% hits; shares compounds with nsP2pro inh; Potency, µM (series often up to 50.6 µM), without a hit: at the top dose activity change, negative = inhibition, actives largely listed as inhibitors
Target sequence (P09958 whole entry, looked up): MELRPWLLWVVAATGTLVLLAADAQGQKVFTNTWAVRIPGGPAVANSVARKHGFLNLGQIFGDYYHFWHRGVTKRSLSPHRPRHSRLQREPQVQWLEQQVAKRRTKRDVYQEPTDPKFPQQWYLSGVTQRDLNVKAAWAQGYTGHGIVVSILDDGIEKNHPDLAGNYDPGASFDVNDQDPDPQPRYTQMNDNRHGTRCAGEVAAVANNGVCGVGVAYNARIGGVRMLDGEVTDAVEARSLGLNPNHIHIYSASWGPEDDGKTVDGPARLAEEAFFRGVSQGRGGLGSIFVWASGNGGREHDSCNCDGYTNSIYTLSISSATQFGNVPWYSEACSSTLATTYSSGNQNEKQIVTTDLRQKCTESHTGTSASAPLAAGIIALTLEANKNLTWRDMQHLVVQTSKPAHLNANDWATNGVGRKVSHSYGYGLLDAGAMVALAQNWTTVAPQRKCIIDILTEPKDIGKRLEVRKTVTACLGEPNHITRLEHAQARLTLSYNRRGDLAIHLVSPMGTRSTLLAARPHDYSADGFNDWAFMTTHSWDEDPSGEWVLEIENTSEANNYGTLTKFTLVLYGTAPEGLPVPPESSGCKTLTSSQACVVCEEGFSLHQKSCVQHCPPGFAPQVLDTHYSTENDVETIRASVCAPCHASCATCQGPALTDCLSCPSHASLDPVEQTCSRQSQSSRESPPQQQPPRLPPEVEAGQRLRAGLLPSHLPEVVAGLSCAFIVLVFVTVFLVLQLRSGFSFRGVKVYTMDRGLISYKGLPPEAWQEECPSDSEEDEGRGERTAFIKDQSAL
nsP2 NS23 pep = selectivity test for CHIKV nsP2 protease inhibitors: endogenous NS2/3 peptide; shares compounds with nsP2pro inh; Purified CHIKV nsP2 protease, endogenous NS2/3 peptide cleavage; Potency, µM (doses to about 51 µM), for the others: at the top dose activity change, negative = inhibition, hits mostly inhibitors; 410 compounds, 34% hits; further: nearly all actives have a fitted effect of over 55% in size
Papain counter = inhibits papain in a CHIKV nsP2 protease selectivity counterscreen; shares compounds with nsP2pro inh; purified papain protease activity, enzymatic inhibition; Potency, µM (highest dose often 51 µM), inactives show at the top dose activity change, negative = inhibition, most hits filed as inhibitors; 410 compounds, 5% hits
nsP2pro conf qHTS = CHIKV nsP2 protease inhibition, confirmatory qHTS. shares compounds with nsP2pro inh. CHIKV nsP2 protease enzymatic activity, qHTS. Potency, µM (highest dose often 25.5 µM), for inactives: at the top dose activity change, negative = inhibition, usual class: inhibitors. 410 compounds, 43% hits; further: nearly all actives have a fitted effect of over 75% in size
HCV NS3 counter = HCV NS3/4A protease inhibition, counterscreen; HCV NS3/4A protease biochemical counterscreen; Potency, µM (doses to about 50.9 µM), usual class: inhibitors; shares compounds with nsP2pro inh; 410 compounds, 20% hits; further: nearly all actives have a fitted effect of over 55% in size
* marks the source's active call; other numbers are inactive results; i = inactive; ? = inconclusive; · = no result given; [ ] = dose if it differs, or a comment. The call rests on the fitted dose curve. On the % scale 0 is the no-effect control and ±100 the full control effect; potency means the concentration at half of the fitted maximal effect.

SMILES	nsP2pro inh	others
COC(=O)CCCCC(CCSS/C(CCO)=C(\C)N(C=O)Cc1cnc(C)nc1N)SC(C)=O (centres undefined)	8%
Cc1c(F)ccc(C(=O)Nc2cc([N+](=O)[O-])ccc2N2CCN(C)CC2)c1Cl	16%
CC(C)(C)n1nc(-c2ccc(Cl)cc2)c2c(N)ncnc21	19%
CC1=CC(=O)c2ccccc2C1=O	?	nsP2 cell sec=-11%;NSP2 full ctr=-14%;Furin counter=3%;nsP2 NS23 pep=?;Papain counter=-20%;nsP2pro conf qHTS=4%;HCV NS3 counter=i
CCCCCCCOc1cc2c(cc1/C(C)=C/c1ccc(C(=O)O)cc1)C(C)(C)CCS2(=O)=O	187%
COc1ccc(C2C(C(=O)O)C(C(=O)O)C2c2ccc(OC)cc2O[C@@H]2O[C@H](CO)[C@@H](O)[C@H](O)[C@H]2O)c(O[C@@H]2O[C@H](CO)[C@@H](O)[C@H](O)[C@H]2O)c1 (some centres undefined)	59%[10 µM]
C=C1[C@@H](C)[C@H]2[C@H](Cc3ccccc3)NC(=O)[C@]23OC(=O)/C=C/C(=O)CCC[C@@H](C)C/C=C/[C@H]3[C@@H]1O	2.5µM*	nsP2 cell sec=0.71µM*;NSP2 full ctr=7.3µM*;Furin counter=-4%;nsP2 NS23 pep=8.2µM*;Papain counter=-12%;nsP2pro conf qHTS=1.1µM*;HCV NS3 counter=0.37µM*
Cc1c(C(=O)OCC2CCCCO2)[nH]c2c1C(=O)CC(c1ccco1)C2 (centres undefined)	7.9µM*	nsP2 cell sec=15µM*;NSP2 full ctr=-19%;Furin counter=?;nsP2 NS23 pep=-31%;Papain counter=-10%;nsP2pro conf qHTS=-3%;HCV NS3 counter=i
CC1=C(C(=O)NC2CCCCC2)C(c2ccccc2Br)N=C(Nc2nc3ccccc3o2)N1 (centres undefined)	-10%
CN1C[C@H](C(=O)N[C@]2(C)O[C@@]3(O)[C@@H]4CCCN4C(=O)[C@H](Cc4ccccc4)N3C2=O)C=C2c3cccc4[nH]cc(c34)C[C@H]21	?	nsP2 cell sec=9%;NSP2 full ctr=?;Furin counter=-14%;nsP2 NS23 pep=13µM*;Papain counter=46%;nsP2pro conf qHTS=?;HCV NS3 counter=i
CC1=CC2/C=C(\C)CCC(O)C(O)/C=C/C(=O)OC23C(=O)NC(CC(C)C)C3C1C (centres undefined)	-14%[10 µM]
O=C(Nc1ccc(OC(F)(F)F)cc1)c1nc2ccccc2nc1N1CCCCC1	?	nsP2 cell sec=37%
O=C(COc1ccccc1)N1CCC(OCc2ccccc2)C1 (centres undefined)	-2%
Cc1cc(N[S+](=O)([O-])c2ccc(NC(=O)Cc3ccc4c(c3)OCCO4)cc2)no1	i
O=C(c1cnccn1)N1C[C@@H]2OCC(=O)N(CC3CCCCC3)[C@@H]2C1	-29%[39.2 µM]
CC(C)[C@@H]1NC(=O)[C@@H](C(C)C)OC(=O)[C@H](C(C)C)NC(=O)[C@H](C)OC(=O)[C@@H](C(C)C)NC(=O)[C@@H](C(C)C)OC(=O)[C@H](C(C)C)NC(=O)[C@H](C)OC(=O)[C@@H](C(C)C)NC(=O)[C@@H](C(C)C)OC(=O)[C@H](C(C)C)NC(=O)[C@H](C)OC1=O	28%
CCCSc1ncc(Cl)c(C(=O)N(Cc2ccc(Cl)cc2)Cc2ccco2)n1	37%
COc1cccc(-c2cn3c(n2)N(C(=O)Cc2cccs2)CCC3)c1	-2%
C[C@@]1(F)[C@H](O)[C@@H](CO)O[C@H]1n1ccc(=O)[nH]c1=O	-19%
CCOC(=O)NNc1nncc2ccccc12	7%
CCc1cc(C(=O)N2CCN(c3ccccc3)CC2)no1	-2%
O=C(NCc1cccs1)c1cc(C2CC2)nc2onc(C3CCCNC3)c12 (centres undefined)	-7%
CCOC(=O)c1ccc(N2CCN(c3cccc(Cl)c3)CC2)c(NC(=O)Nc2ccc(Cl)cc2)c1	7%
Oc1ccc(NCc2ccccc2OCc2ccccc2F)cc1	8.9µM*	nsP2 cell sec=?;NSP2 full ctr=23µM*;Furin counter=-3%;nsP2 NS23 pep=21µM*;Papain counter=-10%;nsP2pro conf qHTS=?;HCV NS3 counter=?
COc1ccc(NCc2cc3cc4c(cc3n(CC(=O)Nc3ccc(C)cc3C)c2=O)OCO4)cc1	?	nsP2 cell sec=4%
SMILES	nsP2pro inh	others
CC(=O)NCC1CN(C(=O)NCc2ccc(OC(F)(F)F)cc2)CC12CCCCC2 (centres undefined)	-4%
Cc1noc(C)c1C(=O)N1CCN(S(=O)(=O)c2ccc(Cl)nc2)C(=O)C1	0%
CN[C@H](C(=O)N[C@H](C(=O)N(C)[C@H](/C=C(\C)C(=O)O)C(C)C)C(C)(C)C)C(C)(C)c1ccccc1	-5%
O=C(c1ccc2ccccc2n1)N1CCC(n2cc(-c3nc(-c4ccccc4)no3)nn2)C1 (centres undefined)	i
CC(C)CCNC(=O)[C@H]1CN(Cc2ccccc2)C[C@H]1C(=O)O	2%
CC(=O)N1CCN(c2ccc(NCc3ccc(-c4ccc(Br)cc4)o3)cc2)CC1	i
CC(=O)NCC(=O)N1CCC(c2cc(-c3ccc(F)cc3)n[nH]2)CC1	i
O=C(Nc1nc(-c2ccccc2)cs1)c1ccncc1NS(=O)(=O)c1ccc(F)cc1Cl	i
C=C1C(=O)O[C@@H]2C3C(=C(C)[C@@H](O)[C@@H](OC(=O)/C(=C/C)COC(C)=O)[C@@H]12)C(=O)[C@H]1O[C@@]31C (some centres undefined)	2.2µM*	nsP2 cell sec=?;NSP2 full ctr=7.1µM*;Furin counter=-2%[17.3 µM];nsP2 NS23 pep=3.2µM*;Papain counter=-6%[17.2 µM];nsP2pro conf qHTS=2.2µM*;HCV NS3 counter=i
O=C(C(NS(=O)(=O)c1ccc2[nH]c(=O)ccc2c1)c1cccc(C(F)(F)F)c1)N(Cc1ccco1)Cc1cccs1 (centres undefined)	7.9µM*	nsP2 cell sec=142%;NSP2 full ctr=?;Furin counter=-1%;nsP2 NS23 pep=-22%;Papain counter=-19%;nsP2pro conf qHTS=-20%;HCV NS3 counter=i
O=P(O)(NCCCl)NCCCl	12%
O=C1CCCC2=C1C(c1[nH]ncc1Cl)NC(=NCc1ccoc1)N2 (centres undefined)	-8%
O=C(O)c1cc(O)c2c(c1)C(=O)c1cccc(O)c1C2=O	?	nsP2 cell sec=-12%;NSP2 full ctr=15%;Furin counter=5%;nsP2 NS23 pep=i;Papain counter=?;nsP2pro conf qHTS=22%;HCV NS3 counter=i
C=C1C(=O)OC2CC3(C)C(CC12)C(C)=CC(O)C3OC(C)=O (centres undefined)	126%
CCOc1ccccc1CN1CCC2(CCN(C(=O)Cc3ccccn3)CC2)Oc2ccccc21	-4%
COc1cccc(CCC(=O)NC2CCN(c3cc(C(F)(F)F)nc(C)n3)CC2)c1	-2%
Cc1c(C(=O)OC2CCCCCC2)[nH]c2c1C(=O)CC(c1ccccc1Cl)C2 (centres undefined)	-23%
CCOc1ccc(NC(=O)c2cnc(N3CCCCC3)c3ccccc23)cc1	2%
CC(C)C[C@H](N)c1nnc(SCc2ccc(Cl)cc2Cl)o1	?	nsP2 cell sec=31%
C/C=C/c1ccc(OC)cc1	-7%
O=C(Cc1ccc(Cl)c(Cl)c1)Nc1ccc([S+](=O)([O-])Nc2nnc(-c3ccccn3)s2)cc1	i
O=C(Nc1ccc(N2CCN(c3ccc(F)cc3)CC2)c(C(=O)O)c1)c1ccccc1F	?	nsP2 cell sec=13%;NSP2 full ctr=4.1µM*;Furin counter=?;nsP2 NS23 pep=13µM*;Papain counter=-5%;nsP2pro conf qHTS=7.1µM*;HCV NS3 counter=1.3µM*
O=C(CN1CCN(c2ccc(Cl)cc2)CC1)Nc1ccc(F)cc1F	-23%
